Laboratory results: the supplement of paper PMC12067093, “Discovery and optimisation of a covalent ligand for TRIM25 and its application to targeted protein ubiquitination” (Chemical Science, 2025)
Targets with the largest changes are over-represented here; the source holds about 21,000 in all.

Compound: Cc1cc(ccc1-c1ccccc1)C(=O)N1CCCN(CC1)C(=O)CCl [compound 10]
Assay: probe-labelled cysteine peptide fold change vs DMSO (competition) (log2 fold change); higher = less target engagement (more negative = stronger competition)
Settings: THP-1, incubation time: 4 h
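Also: competitive profiling in live THP-1 cells: cysteine peptides tagged with an iodoacetamide desthiobiotin (IA-DTB) probe, intensity after compound treatment relative to DMSO-treated cells.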

Target | probe-labelled cysteine peptide fold change (10 µM) | probe-labelled cysteine peptide fold change (50 µM)
CTU1_Q7Z7A3_144_SCCTFCGVLR (UniProt Q7Z7A3) | -0.353 | -1.17
DDX5_P17844_200_STCIYGGAPK (UniProt P17844) | -0.0442 | -0.0153
CXXC1_Q9P0U4_564_VPADEVCGCPLVR (UniProt Q9P0U4) | 0.111 | -0.109
CROT_Q9UKG9_584_SCPETDAEK (UniProt Q9UKG9) | -0.0249 | 0.181
CUL3_Q13618_462+464_LKTECGCQFTSK (UniProt Q13618) | -0.0794 | -1.31
COPE_O14579_212_CSPTLLLLNGQAACHMAQGR (UniProt O14579) | 0.0619 | 0.054
DDX54_Q8TDD1_389_CSTLIVTDLAAR (UniProt Q8TDD1) | 0.1 | 0.184
COPA_P53621_1169_NPTDAYQLNYDMHNPFDICAASYR (UniProt P53621) | 0.178 | 0.397
CRIP2_P52943_150_DWHRPCLR (UniProt P52943) | 0.923 | 1.04
CRIP1_P50238_52+56_PYCNHPCYAAMFGPK (UniProt P50238) | 0.0432 | -0.424
COLGALT1_Q8NBJ5_369_ALQAQEIECR (UniProt Q8NBJ5) | 0.0256 | 0.125
DDX18_Q9NVP1_407_ANATVDGLEQGYVVCPSEK (UniProt Q9NVP1) | -0.401 | 0.698
CORO1B_Q9BR76_25_NDQCYEDIR (UniProt Q9BR76) | -0.0464 | -0.0083
CYBB_P04839_369_IVGDWTEGLFNACGCDK (UniProt P04839) | -0.0879 | 0.149
DKK2_Q9UBU2_214_ICKPVLHQGEVCTK (UniProt Q9UBU2) | -0.0653 | -0.0474
COPE_O14579_225_CSPTLLLLNGQAACHMAQGR (UniProt O14579) | 0.0563 | 0.158
DMXL2_Q8TDJ6_1897_VGCPVLALEVLSK (UniProt Q8TDJ6) | 0.0214 | -0.0631
DDAH2_O95865_220_AMAVLTDHPYASLTLPDDAAADCLFLRPGLPGVPPFLLHR (UniProt O95865) | 0.061 | 0.0115
DCP2_Q8IU60_391_KLQDNFETDAVYDLPSSSEDQLLEHAEGQPVACNGHCK (UniProt Q8IU60) | -0.353 | -1.7
DCAF8_Q5TAQ9_256_FLPNSGDSTLAMCAR (UniProt Q5TAQ9) | -0.0556 | -0.22
DKC1_O60832_74_TTHYTPLACGSNPLKR (UniProt O60832) | -0.0751 | -0.244
DDX59_Q5T1V6_453_LFKPPVLVFVDCK (UniProt Q5T1V6) | -0.33 | -1.68
DENND4B_O75064_652_HAALEFFDSCVEK (UniProt O75064) | 0.0262 | 0.235
DNAJB1_P25685_179_VSLEEIYSGCTK (UniProt P25685) | -0.0218 | 0.255
DCLRE1C_Q96SD1_34_AYFLSHCHK (UniProt Q96SD1) | -0.0775 | -0.167
DNM1L_O00429_446_IIQHCSNYSTQELLR (UniProt O00429) | -0.165 | -0.0631
COG1_Q8WTW3_318_LCSWFK (UniProt Q8WTW3) | -1.03 | -2.3
CPNE1_Q99829_4+14_AHCVTLVQLSISCDHLIDK (UniProt Q99829) | -0.148 | -0.173
